We go through 66 compounds from PubChem BioAssay AID2315 (National Center for Advancing Translational Sciences (NCATS), 2010).

About 27,000 (9.3%) of roughly 290,000 compounds were called active. Rule as the data show it: active = inhibition mostly above about 28% (no sharp cut-off); inactive = mostly below about 43%. The list comes from a sample in which actives are over-represented; it also holds similar structures and randomly drawn compounds.

The experiment is described as follows: A qHTS for Small Molecule Inhibitors of Shiga Toxin. Also: 0% is about no effect. The following applies: Vero cells, Shiga toxin protein synthesis inhibition reporter; at 38.7 µM, active compounds read high.
For the compound `O=C(CCC(=O)OCc1ccc(Cl)cc1)Nc1ccccc1`, the inhibition is -15.7% (inactive). Next, `Cc1csc(NC(=S)Nc2cccc(Cl)c2)n1`: 126% (active); `O=C(COc1ccc(S(=O)(=O)Nc2cccc(C(F)(F)F)c2)cc1)N1CCOCC1`: -9.6% (inactive). Next, `COc1ccc(NC(=O)C2CCC(CNC(=O)[C@@H]3Cc4ccccc4CN3)CC2)cc1` (stereo partly specified): 8.69% (inactive); `Nc1nnnn1/N=C/c1cccs1`: -9.54% (inactive).

On to `CC(NC(=O)CSc1nc2c(cc1C#N)CN(C)CC2)c1ccccc1` (stereo unspecified), for which the inhibition is -9.63% (inactive). Turning to `COc1ccc(-c2cc(C(=O)n3cnc4ccccc43)c3ccccc3n2)cc1`, the inhibition was 6.77% (inactive). For `O=C(Cc1ccc(F)cc1)NC1CCCC1`, the inhibition is -4.53% (inactive).

Regarding `c1ccc(C2=Nc3cccc4cccc(c34)N2)cc1`, the inhibition was 3.03% (inactive). Next, `Cc1cccc(NC(=S)N2CCC(c3nc4ccccc4s3)CC2)c1`: -9.34% (inactive); `CCOc1ccccc1C1CC(c2cccc(NS(C)(=O)=O)c2)=NN1C(=O)c1ccccc1` (stereo unspecified): 3.98% (inactive).

Take `CC(C)c1ccc(C(=O)NCCCc2ccccc2)cc1`: the inhibition is 60.6% (active). Next, `COc1ccc(NC(=O)c2ccccc2[N+](=O)[O-])cc1OC`: 9.2% (inactive); `Cc1[nH]c2ccccc2c1/C=N/NC(=O)CNC(=O)c1ccc2c(c1)OCO2`: -14.9% (inactive); `O=C(Nn1cnc2ccccc2c1=O)c1ccc([N+](=O)[O-])cc1Cl`: -11.9% (inactive). Next, `CC1CCCCC1NC(=O)CCS(=O)(=O)c1ccc2c(c1)NC(=O)CO2` (stereo unspecified): 49.7% (inactive); `Cc1cc(C)n2nc(CNS(=O)(=O)c3c(F)c(F)c(F)c(F)c3F)nc2n1`: 9.24% (inactive). With `Cc1noc(NS(=O)(=O)c2ccc(NC(=O)c3oc4ccc(F)cc4c3C)cc2)c1C`, the inhibition is -2.45% (inactive). Turning to `COc1ccccc1C(=O)OCC(=O)NCCNC(=O)COC(=O)c1ccccc1OC`, the inhibition was -3.42% (inactive). For `CC(C)=CCc1c(O)c(CC=C(C)C)c2occ(-c3ccc(O)cc3)c(=O)c2c1O` the value was 46.6% (active); for `Fc1ccc(-c2ccc(CNCc3ccccn3)o2)cc1Cl`, 2.57% (inactive); for `COc1ccc(OCC(=O)N2CCOCC2)cc1`, 51.9% (inactive). For `COc1ccc(CNC(=O)c2cc(=O)c3c(C)cc(C)cc3o2)cc1` the value was -1.33% (inactive). Consider `Cc1ccc(C(=O)NCCN2CCOCC2)cc1C`, for which the inhibition is 19% (inactive). For the compound `Cc1nc2ccccc2nc(C)c1=NOCc1ccc(Cl)cc1Cl`, the inhibition is 112% (active). Next, `CCSCc1nc(N)nc(NCCc2ccccc2)n1`: 15.6% (inactive); `Cc1ccc(NC(=O)COC(=O)C2C3CC4OC(=O)C2C4C3)cc1Cl` (stereo unspecified): 17.4% (inactive); `CCn1c(SCC(=O)c2ccc3ccccc3c2)nnc1-c1cccs1`: -3.35% (inactive). Next, `COc1ccc(N(C(=O)c2snc(C(N)=O)c2N)C(C(=O)NC2CCCC2)c2ccc(C)o2)c(OC)c1` (stereo unspecified): -6.03% (inactive); `Oc1ccc(CN2CCN(c3ncccn3)CC2)cc1`: -3.72% (inactive). For `Cc1ccc(-c2cc(C(=O)N3CCC4(CC3)OCCO4)no2)cc1` the value was 58.1% (active); for `CC(=O)Oc1ccc(N(C(C)=O)S(=O)(=O)c2ccc3ccccc3c2)cc1Br`, 33.2% (inactive); for `Cc1ccc(NC(=O)CN(C)C(=O)COC(=O)C(C)(C)Oc2ccc(Cl)cc2)cc1`, -9.8% (inactive). In the case of `C=CCc1cc(S(=O)(=O)c2ccc(O)c(CC=C)c2)ccc1O`, the inhibition is -18% (inactive).

`C=CCn1c(CCNC(=O)c2cccs2)n[nH]c1=S`: the inhibition is 2.22% (inactive).

Regarding `C/C(=N/NC(=O)c1cc(Cl)ccc1O)C12CC3CC(CC(C3)C1)C2`, the inhibition is 25.6% (inactive). With `CC(C)CC(=O)Nc1ccc(Cc2ccncc2)cc1`, the inhibition is -5.26% (inactive). For `CC(CC(=O)N1CCN(S(=O)(=O)c2ccccc2)CC1)n1cncn1` (stereo unspecified) the value was -9.3% (inactive); for `CC1CCN(c2oc(-c3ccccc3F)nc2C#N)CC1`, 69.1% (active); for `COc1ccccc1Oc1ccc(N/C=C2/CCCC2=O)cc1`, 33.6% (inactive).

Turning to `Cn1nccc1/C=N\NC(=O)c1ccc(Cl)cc1`, the inhibition was 30.8% (active). For `O=C(c1ccc[nH]c1=S)N1CCN(S(=O)(=O)c2ccc(Br)cc2Cl)CC1` the value was -6.76% (inactive); for `Cc1ccc(-c2cc(C(=O)N3CCc4ccccc4C3)no2)cc1`, 46.6% (active); for `COc1ccc(/C=N/Nc2nc3ccccc3o2)cc1OC`, 101% (active). Next, `NS(=O)(=O)c1ccc(CNC(=O)c2cccc(Oc3ccccc3)c2)cc1`: 6.72% (inactive); `COc1ccc(-c2ocnc2C(=O)Nc2ccc3c(c2)CCC3)cc1`: -10.8% (inactive). Next, `COc1ccc(NC(=O)CCC(=O)Nc2nnc(C3CCCCC3)s2)cc1`: -3.77% (inactive). As to `CCCOC(=O)Nc1ccccc1C(N)=O`, the inhibition was -12.3% (inactive). Next, `COc1ccc(-c2nnc(NC(=O)CS(=O)(=O)c3ccc(Cl)cc3)o2)c(OC)c1`: 3.54% (inactive). For `COc1cccc(N(CC(=O)Nc2cccc(F)c2)S(C)(=O)=O)c1`, the inhibition was 12.9% (inactive).

Turning to `Brc1ccc(-c2nnc(-c3ccccc3)o2)o1`, the inhibition was 71.5% (active). Next, `Cc1cc(NC(=O)c2cc(-c3cccs3)on2)nn1Cc1ccc(Cl)cc1`: 9.37% (inactive); `CC1Cc2ccccc2N1C(=O)CSc1nc2ccccc2o1` (stereo unspecified): 94.1% (active). In the case of `CCC(Cc1ccccc1)NS(=O)(=O)c1ccc2c(c1)NC(=O)CS2` (stereo unspecified), the inhibition was 1.38% (inactive). For `O=C(C1CC(=O)N(c2ccc(F)cc2)C1)N1CCN(c2ccccc2)CC1` (stereo unspecified) the value was -5.65% (inactive); for `O=C(Nc1nonc1-c1ccc(Cl)cc1)c1ccco1`, 6.78% (inactive).

`CCc1ccc(NC(=O)CCNS(=O)(=O)c2cccs2)cc1`: the inhibition was 53.4% (active). As for `COc1ccc(/C=C2\SC(=S)N(CCC(=O)Nc3cccc(C(=O)O)c3)C2=O)cc1OC`, the inhibition was 2.9% (inactive). In the case of `Cc1ccnc(NS(=O)(=O)c2ccc(NC(=O)c3oc4ccc(F)cc4c3C)cc2)n1`, the inhibition is -7.64% (inactive). For `O=C(Cc1cccc2ccccc12)NNC(=O)Nc1ccc(Cl)cc1`, the inhibition is 62.1% (inactive).

As for `CC(C)C(C)NC(=O)COc1nc2ccccc2nc1N(C)C1CCCCC1` (stereo unspecified), the inhibition is -16.3% (inactive). Next, `COc1ccc(N2CCN(C(C)=C3C(=O)c4ccccc4C3=O)CC2)cc1`: 66.2% (active); `COc1cccc(CNC(=O)c2cccnc2Sc2ccc(Cl)cc2)c1`: -40.4% (inactive). Next, `Nc1ccc(-c2nnc(-c3ccccc3)o2)cc1`: 71.6% (active); `Cn1c(CCN2CCCC2)nc2cc(NS(=O)(=O)c3ccccc3)ccc21`: 0.447% (inactive). For the compound `Cc1ccc(S(=O)(=O)N(CC(=O)NCc2ccco2)c2ccccc2C)cc1`, the inhibition was 9.67% (inactive).
